Mot1-301 SUMO – SUMOylation pathway inhibition by Mot1-301 growth rescue. AID 2716. S. cerevisiae Mot1-301 growth rescue, ATP luminescence, 38.5C; percent above DMSO median, 100 means doubled. 320,000 compounds, 1% hits. growth rescue, % at 18.8 µM;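 active = every valid replicate shows activation above 250% relative to neutral control wells; inactive = the rest, any valid replicate at or below 250%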;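 note: OY570 slx delta 5 strain wells were the positive control but not used for scaling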
HIF activator – HIF pathway transcriptional activation | activation, % at 7.5 µM (by protocol) | U2OS HRE-luciferase reporter, luminescence; normalized: DMSO 0%, desferrioxamine 100% | 300,000 compounds, 0.32% hits | AID 1910;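 active = mean activation of at least 10% of the iron chelator positive control signal, with at least half of replicates also reaching 10%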
ALR H2O2 inh – human ALR oxidase inhibition via reduced H2O2. 290,000 compounds, 3.8% hits. P55789. inhibition, % (concentration not given with the values). purified ALR, DTT oxidation, H2O2 HRP-luminol luminescence;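 active = mean replicate inhibition above about 79%, with every replicate also reaching it, limit read from the data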
Target sequence (P55789 whole entry, looked up): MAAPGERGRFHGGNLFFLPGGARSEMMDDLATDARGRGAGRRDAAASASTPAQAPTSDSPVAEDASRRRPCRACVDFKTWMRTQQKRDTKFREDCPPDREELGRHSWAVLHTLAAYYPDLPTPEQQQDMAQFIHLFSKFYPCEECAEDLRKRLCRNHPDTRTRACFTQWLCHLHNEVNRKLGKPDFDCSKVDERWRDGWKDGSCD
M18AAP inhibitor – PfM18AAP enzyme inhibition | AID 1822 | recombinant PfM18AAP, H-Glu-NHMec fluorogenic cleavage | inhibition, % at 7.35 µM | 290,000 compounds, 1.2% hits;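 active = inhibition above the campaign mean inhibition over all tested compounds plus 3 SD, cut at about 28% in these data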;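 note: 0% = plate median of test compound wells and 100% = 2 mM ZnCl2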
Mot1 SUMO dose – SUMO pathway inhibitors in yeast Mot1-301 growth; shares compounds with Mot1-301 SUMO; S. cerevisiae Mot1-301 galactose growth, ATP luminescence, 24 h; -100 = growth of slx-deleted rescue strain; growth activity, percent, % at 42 µM; 2,300 tested, under 10 active;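 active = Signal drops as the depositor expects, and the fitted half-maximal dose is no more than ten times the top valid tested dose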;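 note: more negative values mean stronger growth rescue toward the control strain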
The depositor's hits bear a star; . = no result given; + = active, no number. In the library only some 5.3% were active in any assay of this set; here they are far more common.

SMILES	Mot1-301 SUMO	HIF activator	ALR H2O2 inh	M18AAP inhibitor	Mot1 SUMO dose
CCN1C(=O)C2C(C1=O)N1C(c3cccs3)C3C(=O)N(CC)C(=O)C3N1C2c1cccs1 (stereo not given)	.	0.0	-17.0	-4.7	.
Cc1ccccc1Cn1cc(NC(=O)c2cc3nc(-c4ccco4)cc(C(F)(F)F)n3n2)cn1	360.0*	-0.6	6.2	-17.0	0.0
C(=N\N1CCN(C2c3ccccc3-c3ccccc32)CC1)/c1ccncc1	+	-0.2	-2.0	-12.2	0.3
COc1ccc(C)cc1NC(=O)COC(=O)CCC(=O)c1cccs1	33.8	.	.	.	.
C/C(=N/Nc1nc(C)cc(-c2ccccc2)n1)c1ccco1	-3.6	3.8	0.6	13.3	.
CCCCn1c(N)c(N(CC(C)C)C(=O)C2CCN(C(=O)c3ccc(F)cc3)CC2)c(=O)[nH]c1=O	1.2	0.0	0.0	0.4	.
CSc1ccc(Cl)c(C(=O)Nc2ccc(N3CCOCC3)cc2)c1	+	0.6	1.2	6.8	0.2
O=C(CCc1ccccc1)NCC1(c2ccccc2)CCCC1	4.7	-26.8	0.4	-1.1	.
c1ccc2[nH]c(CSc3nccs3)nc2c1	370.7*	0.3	-25.0	-0.7	0.3
Cc1nnc(N/N=C/c2ccccc2O)n1N	-2.3	-6.2	7.7	23.6	.
CC(=O)NS(=O)(=O)c1ccc(NC(=O)c2ccccn2)cc1	3.4	0.1	-12.7	-8.4	.
COc1ccc(N2CCN(C(CNC(=O)C(=O)NCc3ccc4c(c3)OCO4)c3ccco3)CC2)cc1 (stereo not given)	-17.9	-0.2	-8.1	-4.5	.
CCC(C)(C)C1CCc2[nH]nc(C(=O)O)c2C1 (stereo not given)	-2.7	.	-1.2	.	.
O=C(CCC(=O)Nc1ccc(F)cc1)N/N=C/c1cccs1	544.5*	0.5	-0.4	-0.2	1.3
CC(NC(=O)C1CCCCC1)C(=O)NC1=NCCS1 (stereo not given)	566.5*	-0.6	-4.5	-0.2	0.4
CC1CCCC(C)N1C(=O)CSc1nnnn1-c1cccc2c1CCCC2 (stereo not given)	414.1*	0.7	-3.1	-3.5	-0.2
S=c1[nH]ccn1-c1cccc(Cl)c1	479.0*	-0.1	10.8	22.7	-0.6
Cc1cc(C(=O)NNC(=O)c2ccc(C)s2)c(C)o1	475.7*	0.0	-1.8	.	-0.3
Cc1ccc(S(=O)(=O)N(C)CC(=O)O/N=C(\N)c2ccccn2)cc1	399.3*	-0.3	-7.5	2.3	0.7
O=C(CN(CC1CCCO1)C(=O)CNS(=O)(=O)c1ccc(F)cc1)NCc1ccccc1 (stereo not given)	886.2*	-1.0	.	-8.3	0.3
O=C(NCC1CCN(Cc2ccccc2Cl)CC1)Nc1ccccc1F	605.6*	-34.0	-3.9	2.8	-0.4
COc1ccc(N2CCN(C(=O)c3ccc(CS(=O)(=O)c4ccc(OC)cc4)o3)CC2)cc1	13.3	.	-20.8	9.8	.
COc1ccccc1CNC(=O)CN(c1ccc(C)cc1)S(=O)(=O)c1c(C)n[nH]c1C	911.9*	1.0	1.0	-2.8	-0.7
CC(=O)Nc1ccc(S(=O)(=O)NC2(C(F)(F)F)NC(=O)N(CC(C)C)C2=O)cc1 (stereo not given)	-2.8	-0.1	-26.8	5.3	.
Cc1cc(=O)n2[nH]c(-c3ccc(F)cc3)nc2n1	551.1*	2.8	3.5	-11.9	0.1
SMILES	Mot1-301 SUMO	HIF activator	ALR H2O2 inh	M18AAP inhibitor	Mot1 SUMO dose
CN(C#N)c1nc(Cl)nc(Nc2cccc(Cl)c2)n1	596.8*	-0.7	14.9	-2.3	0.1
CN(Cc1nc(-c2cccs2)no1)CC1(N2CCOCC2)CCCCC1	33.9	-0.4	3.2	-5.8	.
CCOc1ccc(-c2nc(C#N)c(N3CCOCC3)o2)cc1	417.3*	-0.5	0.9	-2.9	-0.8
O=C(NNc1cccc(Cl)n1)C1CC1	-6.6	0.1	68.1	11.2	.
Cc1onc(-c2ccccc2)c1C(=O)N/N=C/C=C/c1ccccc1	382.5*	-0.1	-8.3	-4.2	1.8
CC(C)c1ccc(NC(=O)COc2nnc(-c3cccs3)c(-c3cccs3)n2)cc1	810.1*	-0.1	-3.1	-9.3	0.4
O=C(/C=C/c1ccc(Cl)cc1Cl)Nc1cccc(S(=O)(=O)NC2=NCCCCC2)c1	546.8*	1.7	-12.7	-0.1	0.7
C#CCn1c(=NC(=O)CN2C(=O)CCC2=O)sc2cccc(OC)c21	+	0.1	.	-2.1	0.7
CCS(=O)c1ccccc1C(=O)O (stereo not given)	391.5*	-0.2	.	-7.4	-0.1
CCCn1c(NCc2ccc(C)o2)nc2ccccc21	-5.0	0.2	27.7	-5.2	.
CCOC(=O)C1=CN(c2cccc(F)c2)C=C(C(=O)OCC)C1c1cc(OC)c(O)c([N+](=O)[O-])c1	3.6	-0.5	-0.4	-5.2	.
CNC(=O)c1ccccc1S(=O)c1ccccc1COC(C)=O (stereo not given)	383.6*	0.0	-10.5	0.9	-0.1
Cc1[nH]c2c([N+](=O)[O-])cccc2c1C	-10.9	-0.6	-0.1	12.3	.
CCN1C(=S)N[C@@H](c2cccs2)C(C(=O)OC)=C1C	895.7*	-0.1	2.0	2.7	-0.2
Cc1ccc2ncnc(NCCCCCC(=O)O)c2c1	-8.1	0.0	0.0	-1.4	.
O=C1CCc2cc(S(=O)(=O)N3CCC(C(=O)NC4CCCC4)CC3)ccc2N1	518.1*	.	11.0	6.8	-0.3
CC(C)(C)c1ccc(C(=O)N2CCC(NC(=O)c3ccccc3)CC2)cc1	-2.8	-10.6	-5.6	-3.3	.
CCCCCC(=O)NNC1=NCC(Cc2cccc(Cl)c2)S1 (stereo not given)	733.7*	-0.8	15.2	4.8	0.6
[N-]=[N+]=NC[C@H](Cc1ccccc1)N1CCN(Cc2ccccc2)CCC1=O	31.5	0.1	-4.7	0.0	.
Cc1n[nH]c(=O)c2c(NC(=O)CSc3nnc(C4CC4)n3C)oc(C)c12	-13.7	1.2	-8.1	.	.
CC(C)(C)C1CCC(=NNC(=O)C2COc3ccccc3O2)CC1 (stereo not given)	1.6	.	15.7	.	.
NC(=O)c1nsc(C(=O)N(Cc2ccc(F)cc2)C(C(=O)NC2CCCC2)c2ccco2)c1N (stereo not given)	875.8*	-0.2	-1.3	20.3	0.4
S=c1[nH]nc(-c2ccco2)n1-c1ccc(Br)cc1	531.6*	0.0	73.7	.	0.5
CC(C)(C)C(=O)NC1CCN(CC(=O)Nc2ccc3c(c2)OCO3)CC1	490.0*	0.6	0.4	-6.1	0.3
CCN(CC)C(=O)CSc1nc2ccccc2c(=O)n1CC	2.3	-1.0	-5.1	-7.7	.
O=C1CN(C(=O)c2c(F)cccc2F)C(c2ccc(F)cc2)c2cc(F)ccc2N1 (stereo not given)	677.3*	-0.6	-1.8	-16.5	-0.7
COc1ccc(C2(C)NC(=O)N(CC(=O)Nc3c(C)n(C)n(-c4ccccc4)c3=O)C2=O)cc1 (stereo not given)	204.8	0.1	-24.2	.	.

Screening data: PubChem BioAssay, several laboratories
